DT40 TDP1 no CPT: qHTS for Inhibitors of human tyrosyl-DNA phosphodiesterase 1 (TDP1): qHTS in cells in absence of CPT. 420,000 tested, 15% active. Potency, µM (titrated, usually from 46.2 µM), most hits filed as inhibitors. DT40 Tdp1-/- hTDP1 cells, no CPT, ATP luminescence, 48 h; further: nearly all actives have a fitted effect of over 55% in size
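Compound effects on proliferation are scored in DT40 Tdp1-/-;hTDP1 cells in the absence of CPT. ATP levels (CellTiter-Glo luminescence) are recorded after a ≥48 hr, 37 °C incubation.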
TDP1 cell CPT: growth inhibition of DT40 Tdp1-/-;hTDP1 cells with camptothecin (screen for TDP1 inhibitors); chicken DT40 Tdp1-/-;hTDP1 cells + 20 nM CPT, ATP luminescence, 48 h; Potency, µM (doses to about 46.2 µM), most hits filed as inhibitors; 420,000 tested, 12% active; further: nearly all actives have a fitted effect of over 55% in size
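Cell growth measured by CellTiter-Glo luminescence after a minimum 48 h, 37 C compound exposure with 20 nM CPT in Tdp1-knockout DT40 cells stably expressing hTDP1, seeded 400/well; qHTS titration format.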
Gal4-VP16 FLuc: inhibits Gal4-VP16 luciferase reporter, ROR gamma counter-screen. Drosophila S2 Gal4-VP16 UAS-luciferase, luminescence, 20 h. AID 2546. 310,000 tested, 3.5% active. Potency, µM (series often up to 53.6 µM), usual class: inhibitors;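 further: Gal4-VP16 expression switched on by copper sulfate through the metallothionein promoter; nearly all actives have a fitted effect of over 50% in size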
ELG1 DNA repair: ELG1-dependent DNA repair inhibition. 330,000 tested, 2.3% active. Potency, µM (highest dose often 46.1 µM), most hits filed as inhibitors. HEK293T ELG1-luciferase reporter, luminescence, 16 h; DNA damage induced by 5-fluorouridine; further: nearly all actives have a fitted effect of over 55% in size
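Cells (2,000 per well) received 5-fluorouridine plus test compound or DMSO and were incubated 16 hr at 37 °C, 5% CO2. Luciferase activity was read by luminescence 30 min after ONE-Glo addition; signal suppression marked inhibition of damage-induced ELG1 function.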
RORg inh: ROR gamma (mouse) transcription inhibition | Drosophila S2 Gal4-RORgamma UAS-luciferase reporter, 20 h | Potency, µM (highest dose often 53.6 µM), actives largely listed as inhibitors | 310,000 tested, 5.4% active; further: nearly all actives have a fitted effect of over 60% in size
Target sequence (P51450 whole entry, looked up, the tested form may be a part): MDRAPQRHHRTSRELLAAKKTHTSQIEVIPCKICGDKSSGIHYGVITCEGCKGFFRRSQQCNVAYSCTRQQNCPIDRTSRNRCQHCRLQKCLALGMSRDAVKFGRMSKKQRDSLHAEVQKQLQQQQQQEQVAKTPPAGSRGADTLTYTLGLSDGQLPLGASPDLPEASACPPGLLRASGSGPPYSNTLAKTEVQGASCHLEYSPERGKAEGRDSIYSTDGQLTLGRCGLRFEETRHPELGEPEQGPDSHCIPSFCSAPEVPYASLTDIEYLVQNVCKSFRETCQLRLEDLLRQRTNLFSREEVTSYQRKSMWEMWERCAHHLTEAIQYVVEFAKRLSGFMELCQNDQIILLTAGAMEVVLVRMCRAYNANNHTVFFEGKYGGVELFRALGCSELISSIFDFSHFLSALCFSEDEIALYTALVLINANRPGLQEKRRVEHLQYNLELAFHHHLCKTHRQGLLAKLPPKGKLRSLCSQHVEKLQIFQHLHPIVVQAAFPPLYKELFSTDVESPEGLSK
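Compounds are pin-transferred onto Drosophila Schneider cells expressing a copper-inducible Gal4–ROR gamma transactivation domain fusion. After 1 hr, copper sulfate is added to 700 uM final; luciferase is read 20 hr later.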
IL-1B inflam inh: blocks inflammasome-driven IL-1 beta release | THP-1 LPS/ATP IL-1B secretion, AlphaLISA, 16 h; active compounds read low | activity change, % at 57.5 µM | 360,000 tested, 4.7% active | AID 743279; in the data active means activity change below about -50%; inconclusive means mostly about -30% to -49%
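Secreted IL-1B measured by AlphaLISA bead assay after 16 h compound exposure of THP-1 cells; compounds (final up to 57.5 uM) added 1 h before LPS (250 ng/mL) and ATP (1.25 mM) stimulation; lower signal means less secretion.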
Large screens that a line does not name were inactive. The list is not random: actives were taken first. Their share in the collection is about 21%. Unless noted, the call rests on the fitted dose curve; in most records, active means well fitted curve in the direction sought with a large enough effect; inconclusive means small, poorly fitted or top-dose-only effect, or another doubt; inactive means no such curve, though single readings can be large; an effect the other way counts as inactive or inconclusive.

CCOC(=O)c1c(C)c(-c2ccccc2)n(CC(=O)NCCCN(CC)CC)c1C	DT40 TDP1 no CPT inconclusive
CC(C)[C@H](N)c1nnc2n1N=C(c1ccc(Cl)cc1)CS2	none
CCN1C(=O)[C@@H]2[C@@H](c3ccc(-c4ccc(F)cc4)cc3)N3CCCC[C@@]3(C(=O)OC)[C@@H]2C1=O	DT40 TDP1 no CPT 23µM, TDP1 cell CPT inconclusive, ELG1 DNA repair inconclusive (no result: Gal4-VP16 FLuc, RORg inh)
CC(C)(C)C1CCC2(CC1)SCC(=O)N2c1ccccc1 (stereo unspecified)	DT40 TDP1 no CPT inconclusive, TDP1 cell CPT inconclusive
CN(C)CCSc1nc(O)c(-c2ccccc2)c(=O)n1-c1ccccc1	none
COc1nc(N)nc(NC(=O)c2cccs2)c1N=O	DT40 TDP1 no CPT 2.3µM, TDP1 cell CPT 2.1µM, IL-1B inflam inh -87 (no result: Gal4-VP16 FLuc, ELG1 DNA repair, RORg inh)
CC1NC(=O)c2cccnc2-n2c1nc1cc(F)ccc1c2=O (stereo unspecified)	DT40 TDP1 no CPT inconclusive (no result: Gal4-VP16 FLuc, ELG1 DNA repair, RORg inh)
Cc1cc(C)c(NC(=O)c2ccc(CN3CCc4ccccc4C3)cc2)c(C)c1	DT40 TDP1 no CPT 12µM, TDP1 cell CPT 16µM, ELG1 DNA repair inconclusive
O=[N+]([O-])c1ccc(/C=N/Nc2ccc3ccccc3c2)o1	TDP1 cell CPT inconclusive, ELG1 DNA repair inconclusive
CCCCCCN=C1CC(C)(C)CC(=O)/C1=C(/O)CCC	DT40 TDP1 no CPT 16.4µM, TDP1 cell CPT inconclusive, ELG1 DNA repair inconclusive, IL-1B inflam inh inconclusive
O=C(OCC(=O)N1CCN(c2ccccc2)CC1)c1cc(Cl)ccc1[N+](=O)[O-]	none
O=C(NCCc1ccccc1)c1cc(Sc2cccc(Cl)c2)nc2ccccc12	DT40 TDP1 no CPT 16.4µM, TDP1 cell CPT inconclusive (no result: Gal4-VP16 FLuc, ELG1 DNA repair, RORg inh, IL-1B inflam inh)
COc1cccc2cc(C(=O)NCc3ccco3)c(=O)oc12	ELG1 DNA repair inconclusive
Cn1c(=O)cc(Nc2ccc(Cl)cc2)[nH]c1=O	DT40 TDP1 no CPT 21µM, TDP1 cell CPT inconclusive
COc1cccc(C(=O)Nc2ccc(N3CCN(Cc4ccccc4)CC3)cc2)c1	DT40 TDP1 no CPT inconclusive, TDP1 cell CPT inconclusive, IL-1B inflam inh inconclusive
COCCn1c(=S)[nH]c2cc(C(=O)N3CCN(Cc4ccc5c(c4)OCO5)CC3)ccc2c1=O	DT40 TDP1 no CPT 18.4µM, TDP1 cell CPT inconclusive, ELG1 DNA repair 5.17µM
Cc1cc2cc(CNC(=O)c3ccc(C)c([N+](=O)[O-])c3)ccc2[nH]1	DT40 TDP1 no CPT 10µM, TDP1 cell CPT 21µM, ELG1 DNA repair inconclusive, RORg inh inconclusive
O=C(Cc1ccccc1)NC1CC(=O)N(c2ccccc2)C1 (stereo unspecified)	none (no result: Gal4-VP16 FLuc, ELG1 DNA repair, RORg inh, IL-1B inflam inh)
Cc1ccc(C2(c3noc(CN(C)Cc4cnn(C)c4)n3)CCCC2)cc1	DT40 TDP1 no CPT inconclusive, TDP1 cell CPT 21µM
CCCCCCCCN1C(=O)[C@H](CC(=O)N2CCCC2)C[C@@]2(C(=O)OCC)CCCC=C12	DT40 TDP1 no CPT 8.2µM, TDP1 cell CPT 8.2µM, IL-1B inflam inh inconclusive (no result: Gal4-VP16 FLuc, ELG1 DNA repair, RORg inh)
Cc1nn(-c2ccccc2)c2c1C(c1ccc([N+](=O)[O-])cc1)C(C#N)=C(N)O2 (stereo unspecified)	DT40 TDP1 no CPT inconclusive, TDP1 cell CPT 14.6µM
COc1ccc(CCC(=O)NCc2ccc3c(c2)CCN3C(=O)c2ccc(C)cc2)cc1	DT40 TDP1 no CPT 21µM, TDP1 cell CPT inconclusive (no result: Gal4-VP16 FLuc, ELG1 DNA repair, RORg inh, IL-1B inflam inh)
COc1ccc(CNC(=O)CCCN2C(=O)CCn3nc(-c4cn(C)c5ccccc45)cc32)cc1	DT40 TDP1 no CPT inconclusive (no result: Gal4-VP16 FLuc, ELG1 DNA repair, RORg inh, IL-1B inflam inh)
O=C(Nc1ccc2c(c1)OCO2)C1Cc2c(-c3ccc(Cl)cc3)ccnc2O1 (stereo unspecified)	DT40 TDP1 no CPT inconclusive, TDP1 cell CPT inconclusive, IL-1B inflam inh -53.1 (no result: Gal4-VP16 FLuc, ELG1 DNA repair, RORg inh)
COc1cc(=O)n2c(c1C(=O)NC(C)c1ccco1)CCN(Cc1ccccc1C(F)(F)F)CC2 (stereo unspecified)	DT40 TDP1 no CPT inconclusive (no result: Gal4-VP16 FLuc, ELG1 DNA repair, RORg inh, IL-1B inflam inh)
COc1cc(S(=O)(=O)N(CCc2ccccc2)Cc2cccs2)ccc1-n1cnnn1	none
O=C(NCc1ccccc1)C1=C[C@@H](c2csc3ccccc23)C[C@@H](OCCCCO)O1	DT40 TDP1 no CPT 1.6µM, TDP1 cell CPT 1.6µM, RORg inh inconclusive
COc1ccccc1/C=C1\SC(=S)N(CCC(=O)NCCCN2CCOCC2)C1=O	DT40 TDP1 no CPT inconclusive
COC(=O)c1cc(=O)n(Cc2ccc3c(c2)OCO3)c(=Nc2ccc(F)cc2)s1	DT40 TDP1 no CPT inconclusive, TDP1 cell CPT inconclusive, ELG1 DNA repair inconclusive, RORg inh inconclusive
CCOC(=O)C1(C)CCCN(C(=O)c2cc(C#N)cs2)C1 (stereo unspecified)	none (no result: Gal4-VP16 FLuc, ELG1 DNA repair, RORg inh)
O=C(O)COc1ccc(NC(=O)c2cccs2)cc1	none (no result: Gal4-VP16 FLuc, ELG1 DNA repair, RORg inh)
O=C(Cn1c(=O)n(Cc2ccco2)c(=O)c2c3c(sc21)CCCC3)Nc1ccccc1	DT40 TDP1 no CPT inconclusive, TDP1 cell CPT inconclusive, ELG1 DNA repair inconclusive
COC(Cn1c2c(c3cc(C)ccc31)CCCC2NCc1ccccc1)OC (stereo unspecified)	DT40 TDP1 no CPT 14.6µM, TDP1 cell CPT inconclusive, ELG1 DNA repair inconclusive

Screening data (PubChem BioAssay)
